Screening results (PubChem)
Pf growth 48h = Primary qHTS for delayed death inhibitors of the malarial parasite plastid, 48 hour incubation | P. falciparum luciferase growth in erythrocytes, 48 h | AID 504832, 2011 | hit rate 5.9% among 310,000 | Potency, µM (series often up to 28.7 µM), without a hit: at the highest dose activity change, negative = inhibition, usual class: inhibitors
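Firefly luciferase activity from engineered P. falciparum reports growth; inhibitors lower the luminescent signal. Cultures contained 2% hematocrit erythrocytes at 0.1% final parasitemia.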
AmpC no deterg = qHTS Inhibitors of AmpC Beta-Lactamase (assay without detergent); P00811; AmpC nitrocefin hydrolysis, absorbance 480 nm, 0.0001% Triton; Potency, µM (highest dose often 57.1 µM), for inactives: at the top dose activity change, negative = inhibition, most hits filed as inhibitors; hit rate 0.52% among 330,000; AID 485341, 2010;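 further: plate controls were no compound for no effect and no enzyme for full effect; nearly all actives have a fitted effect of over 20% in size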
Target sequence (P00811 whole entry, looked up): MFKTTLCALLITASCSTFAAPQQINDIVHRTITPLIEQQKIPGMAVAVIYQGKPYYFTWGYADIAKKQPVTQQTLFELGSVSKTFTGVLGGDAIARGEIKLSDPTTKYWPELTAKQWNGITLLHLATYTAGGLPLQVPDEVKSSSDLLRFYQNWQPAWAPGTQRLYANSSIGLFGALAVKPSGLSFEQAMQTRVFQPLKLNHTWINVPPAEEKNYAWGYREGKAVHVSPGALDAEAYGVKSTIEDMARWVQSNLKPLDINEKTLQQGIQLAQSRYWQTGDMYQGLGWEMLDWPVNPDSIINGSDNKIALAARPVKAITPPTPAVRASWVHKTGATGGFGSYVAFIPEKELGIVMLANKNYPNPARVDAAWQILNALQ
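20 mM phosphate pH 7.0 + 0.01% (detergent screen) or 0.0001% Triton X-100; 5.3 nM AmpC reagent; cpd preinc 15 min RT; nitrocefin (800 uM stock) to start; A480 q20 s × 4 min; Activity was normalised to no-enzyme and no-compound control wells.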
HCV inhibitor = qHTS Assay for Inhibitors of Hepatitis C Virus (HCV); Huh7.5.1 HCVcc-Cre infection, luciferase reporter, 44 h; Potency, µM (doses to about 41.8 µM), without a hit: at the highest dose activity change, negative = inhibition, actives largely listed as inhibitors; hit rate 3.4% among 340,000; AID 651820, 2012
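Compounds are dispensed onto cells plated 4 h earlier at 1,000 per well, with HCVcc-Cre virus (about 0.5 moi) added next. Following 44 h of culture, luminescent signal is measured for 15 sec after 15 min with substrate at room temperature.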
Pf growth 96h = Primary qHTS for delayed death inhibitors of the malarial parasite plastid, 96 hour incubation. AID 504834, 2011. Potency, µM (top dose mostly 28.7 µM), without a hit: at the top dose activity change, negative = inhibition, actives largely listed as inhibitors. P. falciparum luciferase reporter growth, 96 h. hit rate 6.9% among 320,000
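Plates of compound plus infected erythrocytes (2% hematocrit, 0.05% parasitemia final) incubate 96 hours, 37 C, 5% CO2. Detection reagent added; reduced luminescence from the parasites' luciferase reporter flags inhibition.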
AMA1 RON2 block = qHTS for Inhibitors of AMA1-RON; Towards Development of Antimalarial Drug Lead: Primary Screen; AID 720542, 2013; AlphaScreen AMA1-biotinylated RON2 peptide binding; Potency, µM (titrated, usually from 58.2 µM), without a hit: top-dose activity change, negative = inhibition, actives largely listed as inhibitors; hit rate 0.2% among 360,000;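 further: 0% = vehicle wells and -100% = peptide control; nearly all actives have a fitted effect of over 45% in size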
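AMA1 (3D7) with his tag at 25 nM final met compounds first, then biotinylated RON2 peptide at 25 nM; detection used donor plus acceptor beads, 10 µg/mL apiece, read by AlphaScreen after 30 min at room temperature.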
AmpC detergent = qHTS Inhibitors of AmpC Beta-Lactamase (assay with detergent); P00811; hit rate 0.041% among 370,000; AmpC hydrolysis of nitrocefin, absorbance 480 nm, 0.01% Triton; AID 485294, 2010; Potency, µM (titrated, usually from 114 µM), for the others: at the top dose activity change, negative = inhibition, hits mostly inhibitors;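 further: 0% = no-compound wells and -100% = no-enzyme wells; nearly all actives have a fitted effect of over 25% in size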
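20 mM phosphate pH 7.0 + 0.01% (detergent screen) or 0.0001% Triton X-100; 5.3 nM AmpC reagent; cpd preinc 15 min RT; nitrocefin (800 uM stock) to start; A480 q20 s × 4 min; Activity was normalised to no-enzyme and no-compound control wells.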
An asterisk follows results filed as active; i = inactive; ? = inconclusive; · = no result given; [ ] = remark or other dose. An excerpt weighted towards active compounds, which were near 11% of everything screened. The call rests on the fitted dose curve; in most records, active means well fitted curve in the direction sought with a large enough effect; inconclusive means small, poorly fitted or top-dose-only effect, or another doubt; inactive means no such curve, though single readings can be large; an effect the other way counts as inactive or inconclusive. Unless noted, on the % scale 0 is the no-effect control and ±100 the full control effect; potency means the concentration at half of the fitted maximal effect.

SMILES | Pf growth 48h | AmpC no deterg | HCV inhibitor | Pf growth 96h | AMA1 RON2 block | AmpC detergent
O=C(C1CCN(C2CCN(C/C(Cl)=C/c3ccccc3)CC2)CC1)N1CCOCC1 | -11% | 44% | ? | 10µM* | -21% | 6%
Cc1nc(SCC(=O)N2CCN(c3ccccc3)CC2)c2oc3ccccc3c2n1 | 60% | 177% | 10µM* | 27% | -4% | -6%
COc1ccccc1C(=O)Nc1ccccc1OCc1cc(=O)n2cc(C)sc2n1 | · | · | · | · | · | 12%
CCOC(=O)N1CCN(c2c(NCc3ccc(F)cc3)c(=O)c2=O)CC1 | -8% | 0% | -12% | -2% | 3% | 4%
CCCOc1ccc(-c2nonc2NC(=O)c2cc(OC)c(OC)c(OC)c2)cc1OCCC | · | · | · | · | · | 10%
Brc1ccc(C[n+]2ccccc2)cc1 | 2.9µM* | -17% | 7.9µM* | 7.4µM* | -4% | 3%
CNc1nc(N)c([N+](=O)[O-])c(NCC2CCCO2)n1 (stereo not drawn) | 2.1µM* | -18% | -13% | -3% | 1% | 1%
CC1=C(C(=O)Nc2cccnc2)C(c2ccccc2)n2nc(-c3ccc(O)cc3)nc2N1 (stereo not drawn) | · | · | · | · | · | 0%
COc1ccc2c(c1)OC[C@H]1[C@H]2N2C(=O)CN(Cc3ccccc3)C(=O)[C@@]2(C)[C@H]1c1ccccc1 | · | · | ? | · | 0% | ·
COC(=O)CS(=O)(=O)c1ccc2c(c1)CC(=O)N2 | 3% | 0.14µM* | -6% | 56% | 8% | 2%
COc1ccc(-c2nnc(CSc3nnc(-c4ccncc4)n3C3CCCCC3)o2)cc1OC | ? | 61% | -8% | 9.3µM* | -7% | 2%
CN(C)C(=O)Cn1c(SCC(=O)NCc2ccc3c(c2)OCO3)nc2ccccc21 | 2% | -25% | -1% | 90% | 8% | 2%
Cc1[nH]c2ccccc2c1C1=NNC(=Nc2ccc(F)cc2)SC1 | ? | 0% | ? | 8.3µM* | 12% | 6%
CCOC(=O)c1c(C)[nH]c(C(=O)OCc2csc(CC(=O)Nc3ccccc3C)n2)c1C | 9.3µM* | -16% | ? | 12µM* | -1% | ?
CCC(=O)c1ccc(OCC(=O)N2CCN(CC(=O)Nc3ccccc3C(F)(F)F)CC2)cc1 | · | 147% | 13µM* | · | -7% | ·
O=C(C1=C[C@@H](c2ccccc2)C[C@@H](OCc2ccc(CO)cc2)O1)N1CCCCCCC1 | ? | 87% | -3%[8.37 µM] | 8.3µM* | -6% | -6%
N#CCOc1nc(N2CCCCC2)nc(N2CCCCC2)n1 | 3% | 53% | 14µM* | 30% | -3% | -5%
Cc1ccc(C(=O)NCC(c2ccc3c(c2)OCO3)N2CCOCC2)cc1C (stereo not drawn) | · | · | · | · | · | 2%
COc1ccccc1N1CCN(C(=O)Cc2c(C(=O)O)[nH]c3ccc(Cl)cc23)CC1 | 10µM* | -1% | ? | i | -5% | ?
CCS(=O)(=O)c1cccc(C(=O)N2CCN(c3nc4c(C)ccc(Cl)c4s3)CC2)c1 | · | · | · | · | · | -2%
OCCNc1nc2nonc2nc1NCCO | 16% | -17% | 6% | 32% | -7% | -13%
CCC(CO)Oc1cc(NCc2ccccc2OC)c2ncn(C(C)C)c2c1 (stereo not drawn) | · | 115% | -29% | · | -2% | ·
COCCn1c(C)cc(C(=O)COC(=O)Cc2n[nH]c(=O)c3ccccc23)c1C | ? | 3% | 14% | -9% | -8% | -14%
CCc1nc2nc(C)cc(Nc3cccc(C(F)(F)F)c3)n2n1 | 2.1µM* | 18% | ? | 15% | -1% | -1%
COc1cc2c(cc1OC)CN(Cc1cc(=O)oc3cc(C)c(Cl)cc13)CC2 | 9.3µM* | 10µM* | ? | ? | -4% | -11%
SMILES | Pf growth 48h | AmpC no deterg | HCV inhibitor | Pf growth 96h | AMA1 RON2 block | AmpC detergent
O=S(=O)(c1ccc(Cl)cc1)c1nnn2c1nc(NCc1ccccc1)c1sccc12 | · | · | · | · | · | -4%
CCc1ccc(-n2c(C)nc3cc(C(=O)NCCc4ccccc4)ccc32)cc1 | · | · | · | · | · | 10%
COc1ccc(CCNC(=O)CCc2c(C)c3ccc(O)c(C)c3oc2=O)cc1 | · | · | · | · | · | 14%
COc1ccc(CCNC(=O)C2CCN(S(=O)(=O)c3cccc4cccnc34)CC2)cc1OC | -15% | 42% | 16% | 17µM* | 0% | 0%
CCOC(=O)CSc1nc2c(sc3ccccc32)c(=O)n1CCO | · | · | · | · | · | 0%
COc1cccc(-c2nc(NCC3CCCO3)c3ccccc3n2)c1O (stereo not drawn) | 4% | 20% | ? | -17% | -22% | -3%
O=C(NCCC1=CCCCC1)c1cnsn1 | 90% | 0% | ? | 4.7µM* | 1% | -14%
CCCC12CN3CC(CCC)(CN(C1)C3c1ccccc1)C2=O (stereo not drawn) | · | · | · | · | · | 1%
Nc1c2c(nc3sc4c(c13)CCCCC4)CCCC2 | ? | -1% | 22µM* | 18% | -9%[11.6 µM] | ?
CSc1nc2c(cnn2-c2ccc(C)c(C)c2)c(=O)[nH]1 | · | -20% | 6% | ? | -1% | ?
C[C@@]12CCC(=O)C=C1C=C[C@H]1[C@H]3CC[C@](O)(CCC(=O)O)[C@]3(C)CC[C@@H]12 | ? | · | · | 6.4µM* | · | ·
COc1ccccc1NC(=O)N1CCC(c2nc3ccccc3o2)CC1 | 12% | -11% | 13% | 23µM* | 1% | 3%
Cc1cc(C)c(Cc2c(C)nc3c(C(=O)NCc4ccco4)cnn3c2C)c(C)c1 | · | 24% | 8.9µM* | 12µM* | -1% | ?
Cc1ccc(C)c(CN2C(=O)c3ccccc3Sc3ccc(C(=O)NCc4ccco4)cc32)c1 | · | · | · | · | · | -5%
COC(=O)c1cccc(Cn2c(Cl)c(/C=N/Nc3ccccc3C)sc2=O)c1 | ? | 32µM* | -8% | ? | ? | 2%
CCOc1ccc(CNC(=O)C2Cc3cc(S(=O)(=O)N4CCCC4)ccc3N2C(C)=O)cc1 (stereo not drawn) | -8% | -22% | 2% | ? | 16% | 1%
CCCc1cnc2c(c1SCC(=O)Nc1ccc(C)c(Cl)c1)c(=O)n(C)c(=O)n2C | · | · | · | · | · | -7%
Cn1ncc(C#N)c1NC(=O)c1nn2cccnc2c1Cl | 5% | -10% | 16% | 4.7µM* | 42% | ?
O=C(NCc1cccc(Cl)c1)C1CCC(=O)N(CC2CCCCC2)C1 (stereo not drawn) | 13% | 4% | -6% | 15µM* | -16% | -5%
CCCN1CCN(c2ncnc3sc(C(=O)Nc4ccc(OC(F)(F)F)cc4)c(C)c23)CC1 | · | · | · | · | · | 18%
CC(C)CC(=O)Nc1ccc(S(=O)(=O)Nc2cc3c(cc2N2CCOCC2)n(C)c(=O)c(=O)n3C)cc1 | · | · | · | · | · | 14%
